Measured values published in PubChem BioAssay (Tox21).
Inconclusive results are not listed. Where a structure was tested more than once in an assay, its records may differ in their call. The source made the active and inactive calls. The call rests on the fitted dose curve; in most records, active means well fitted cell-killing curve with a large enough effect in the repeat runs; inconclusive means weak or mixed curves, or effect the other way; inactive means flat fitted curve, though single readings scatter.

Test: qHTS assay to identify small molecule agonists of the estrogen receptor beta (ER-beta) signaling pathway - cell viability counter screen (AID 1259380); further: nearly all actives have a fitted effect of over 30% in size
Details: ER-beta-bla HEK293T viability, CellTiter-Glo luminescence, 16 h; series mostly up to 92.4 µM
From the text: National Center for Advancing Translational Sciences [NCATS]
NIH Chemical Genomics Center [NCGC]
U.S. Environmental Protection Agency [EPA]
National Institutes of Environmental Health Sciences [NIEHS]
National Toxicology Program [NTP]
U.S. Food and Drug Administration [FDA]
Estrogen receptor (ER), a nuclear hormone receptor, plays an important role in development, metabolic homeostasis and reproduction. Two subtypes of ER, ER-alpha and ER-beta, have similar expression patterns with some uniqueness in both types. Endocrine disrupting chemicals (EDCs) and their interactions with steroid hormone receptors like ER causes disruption of normal endocrine function. To identify the compounds that activate ER signaling, an ER beta-UAS-bla GripTite cell line (Life Technologies, Madison, WI, USA) containing a beta-lactamase reporter gene under the control of an UAS response element was used to screen Tox21 10K compound library. The cytotoxicity of the Tox21 compound library against the ER-beta-bla cell line was tested in parallel by measuring the cell viability using CellTiter-Glo assay in the same wells.
Tox21 Assay Protocol Summary:
ER-beta-UAS-bla HEK293T cells were dispensed at 2,000 cells/5 uL of assay medium containing 2% charcoal stripped FBS per well into black wall/clear-bottom 1536-well plates using a Multidrop Combi (ThermoFisher Scientific, Waltham, MA) dispenser. After the assay plates were incubated at a 37C and 5% CO2 for 6 hr, 23 nL of compounds dissolved in DMSO, positive controls or DMSO only was transferred to the assay plate by a Pintool station (Kalypsys, San Diego, CA). The plates were incubated at 37C and 5% CO2 for 16 hr. Then 1 uL of LiveBLAzerTM B/G FRET substrate was added using a BioRAPTR FRD (Flying Reagent Dispenser, Aurora Discovery, San Diego, CA) and then the plates were incubated at room temperature for 2 hours, and fluorescence intensity was measured by an Envision plate reader (PerkinElmer, Shelton, CT). For cell viability readout that measures cytotoxicity, 4 uL/well of CellTiter-Glo reagent was added into the assay plates using a FRD. After 30 min incubation at room temperature, the luminescence intensity in the plates was measured using a ViewLux (PerkinElmer) plate reader.
On the % scale 0 is the no-effect control and ±100 the full control effect; potency means the concentration at half of the fitted maximal effect.

Structure (SMILES)	Potency	activity change, negative = cytotoxicity
[Cl][Bi]([Cl])([c]1ccccc1)([c]1ccccc1)[c]1ccccc1	24.2 µM (active)	
COc1cc(-c2ccc(N=C=O)c(OC)c2)ccc1N=C=O	inactive	
COc1ccc(C(=O)/C(Br)=C\C(=O)O)cc1	inactive	
NC(=O)C1(N2CCCCC2)CCN(CCCN2c3ccccc3CCc3ccc(Cl)cc32)CC1	13.3 µM (active)	
CC(C)(C)CC(C)(C)c1ccc(O)c(Cc2ccc(Cl)cc2Cl)c1	11.9 µM (active)	
O=C(O)c1ccc(Cl)c(Cl)c1	inactive	
CCCCCCCCNC(C)C(O)c1ccc(SC(C)C)cc1 (stereo not given)	11.9 µM (active)	
CNC(=O)c1ccccc1	inactive	
C[n+]1cc2c3c(ccc2c2ccc4cc5c(cc4c21)OCO5)OCO3	2.59 µM (active)	
OCCN1CCN(CC/C=C2/c3ccccc3Sc3ccc(C(F)(F)F)cc32)CC1	21.1 µM (active)	
O=[N+]([O-])c1cc(Cl)c(Cl)c(Cl)c1Cl	inactive	
CC[C@@]1(O)C(=O)OCc2c1cc1n(c2=O)Cc2cc3c(CN(C)C)c(O)ccc3nc2-1	inactive	
C[C@H]1[C@H]2CC[C@H]3[C@@H]4CC=C5C[C@@H](N(C)C)CC[C@]5(C)[C@H]4CC[C@]23CN1C	inactive	
C1CCCC1	inactive	
O=C1c2ccccc2Cc2ccccc21	inactive	
CCCCCCCCCCC=O	inactive	
Cc1ccc(-n2nc(C(C)(C)C)cc2NC(=O)Nc2ccc(OCCN3CCOCC3)c3ccccc23)cc1	7.5 µM (active)	
CCCCCCCCn1sc(Cl)c(Cl)c1=O	12.2 µM (active)	
CCc1cc(SCc2sc(-c3ccc(C(F)(F)F)cc3)nc2CN2CCN(c3ccc(OC)cc3)CC2)ccc1OCC(=O)O	4.33 µM (active)	
CCCCCCCC[P+](CCCCCCCC)(CCCCCCCC)CCCCCCCC	8.58 µM (active)	

Structure (SMILES)	Potency	activity change, negative = cytotoxicity
[O-][n+]1ccccc1SSc1cccc[n+]1[O-]	0.092 µM (active)	
CC(C)CCCCCCCCCCCCCCC(=O)O	54.5 µM (active)	
O=C1c2c(O)ccc(Nc3ccc(CCO)cc3)c2C(=O)c2c([N+](=O)[O-])ccc(O)c21	17.2 µM (active)	
O=C1CCCc2c1cc1ccc3cccc4ccc2c1c34	31 µM (active)	
O=[N+]([O-])c1ccccc1Nc1ccccc1	inactive	
CSc1ccc(C(=O)c2[nH]c(=O)[nH]c2C)cc1	inactive	
CCCCCCCCCCCCCCCC(=O)OC[C@H](O)[C@H]1OC(=O)C(O)=C1O	43.3 µM (active)	
CC1=C(/C=C/C(C)=C/C=C/C(C)=C/C=O)C(C)(C)CCC1	24.2 µM (active)	
C/C(=C(/OCCOc1ccc(Cl)cc1)c1ccc(Cl)cc1Cl)n1ccnc1	15 µM (active)	
CC(=O)SC[C@@H](Cc1ccccc1)C(=O)NCC(=O)OCc1ccccc1	inactive	
CCc1cc(Cc2cc(CC)cc(C(C)(C)C)c2O)c(O)c(C(C)(C)C)c1	19.3 µM (active)	
CC(NN)c1ccccc1 (stereo not given)		-2.17% [at 19 µM] (inactive)
CSc1cnc(C)cn1	inactive	
NNc1nc(-c2ccccc2)cs1	25 µM (active)	
Cc1cccc(S(=O)(=O)O)c1C	inactive	
CC[C@H](c1ccc(O)cc1)[C@@H](CC)c1ccc(O)cc1	48.6 µM (active) and inactive	
COC(=O)C1=C(C)NC(C)=C(C(=O)OCCc2ccc(N3CCN(C(c4ccccc4)c4ccccc4)CC3)cc2)C1c1cccc([N+](=O)[O-])c1 (stereo not given)	inactive	
CCC1OCC(COc2ccc(Oc3ccccc3)cc2)O1 (stereo not given)	inactive	
O=S1(=O)CC(Cl)(Cl)C(Cl)(Cl)C1	9.69 µM (active)	
Cc1cc(C2CCCCC2)n(O)c(=O)c1	inactive	
